Tests used:
[1] = molecular target: Platelet-derived growth factor receptor beta (Homo sapiens) (UniProt P09619); conditions: at 0.1 µM
[2] = molecular target: Platelet-derived growth factor receptor beta (Homo sapiens) (UniProt P09619); conditions: at 1 µM
[3] = molecular target: Tyrosine-protein kinase FRK (Homo sapiens) (UniProt P42685); conditions: at 0.1 µM
[4] = molecular target: Tyrosine-protein kinase FRK (Homo sapiens) (UniProt P42685); conditions: at 1 µM
[5] = molecular target: Protein-tyrosine kinase 2-beta (Homo sapiens) (UniProt Q14289); conditions: at 0.1 µM
[6] = molecular target: Protein-tyrosine kinase 2-beta (Homo sapiens) (UniProt Q14289); conditions: at 1 µM
[7] = molecular target: Proto-oncogene tyrosine-protein kinase receptor Ret (Homo sapiens) (UniProt P07949); conditions: at 0.1 µM
[8] = molecular target: Proto-oncogene tyrosine-protein kinase receptor Ret (Homo sapiens) (UniProt P07949); conditions: at 1 µM
[9] = system: Proto-oncogene tyrosine-protein kinase receptor Ret (Homo sapiens), P07949 [V804L]; conditions: at 0.1 µM
[10] = system: Proto-oncogene tyrosine-protein kinase receptor Ret (Homo sapiens), P07949 [V804L]; conditions: at 1 µM
[11] = system: Proto-oncogene tyrosine-protein kinase receptor Ret (Homo sapiens), P07949 [Y791F]; conditions: at 0.1 µM
[12] = system: Proto-oncogene tyrosine-protein kinase receptor Ret (Homo sapiens), P07949 [Y791F]; conditions: at 1 µM
[13] = molecular target: Macrophage-stimulating protein receptor (Homo sapiens) (UniProt Q04912); conditions: at 0.1 µM
[14] = molecular target: Macrophage-stimulating protein receptor (Homo sapiens) (UniProt Q04912); conditions: at 1 µM
[15] = molecular target: Proto-oncogene tyrosine-protein kinase ROS (Homo sapiens) (UniProt P08922); conditions: at 0.1 µM
[16] = molecular target: Proto-oncogene tyrosine-protein kinase ROS (Homo sapiens) (UniProt P08922); conditions: at 1 µM
[17] = molecular target: Proto-oncogene tyrosine-protein kinase Src (Homo sapiens) (UniProt P12931); conditions: at 0.1 µM
[18] = molecular target: Proto-oncogene tyrosine-protein kinase Src (Homo sapiens) (UniProt P12931); conditions: at 1 µM
[19] = molecular target: Tyrosine-protein kinase Srms (Homo sapiens) (UniProt Q9H3Y6); conditions: at 0.1 µM
[20] = molecular target: Tyrosine-protein kinase Srms (Homo sapiens) (UniProt Q9H3Y6); conditions: at 1 µM
[21] = molecular target: Tyrosine-protein kinase SYK (Homo sapiens) (UniProt P43405); conditions: at 0.1 µM
[22] = molecular target: Tyrosine-protein kinase SYK (Homo sapiens) (UniProt P43405); conditions: at 1 µM
[23] = molecular target: Tyrosine-protein kinase Tec (Homo sapiens) (UniProt P42680); conditions: at 0.1 µM
[24] = molecular target: Tyrosine-protein kinase Tec (Homo sapiens) (UniProt P42680); conditions: at 1 µM
[25] = molecular target: Angiopoietin-1 receptor (Homo sapiens) (UniProt Q02763); conditions: at 0.1 µM
Sequence of Angiopoietin-1 receptor (Homo sapiens) (Q02763 whole entry): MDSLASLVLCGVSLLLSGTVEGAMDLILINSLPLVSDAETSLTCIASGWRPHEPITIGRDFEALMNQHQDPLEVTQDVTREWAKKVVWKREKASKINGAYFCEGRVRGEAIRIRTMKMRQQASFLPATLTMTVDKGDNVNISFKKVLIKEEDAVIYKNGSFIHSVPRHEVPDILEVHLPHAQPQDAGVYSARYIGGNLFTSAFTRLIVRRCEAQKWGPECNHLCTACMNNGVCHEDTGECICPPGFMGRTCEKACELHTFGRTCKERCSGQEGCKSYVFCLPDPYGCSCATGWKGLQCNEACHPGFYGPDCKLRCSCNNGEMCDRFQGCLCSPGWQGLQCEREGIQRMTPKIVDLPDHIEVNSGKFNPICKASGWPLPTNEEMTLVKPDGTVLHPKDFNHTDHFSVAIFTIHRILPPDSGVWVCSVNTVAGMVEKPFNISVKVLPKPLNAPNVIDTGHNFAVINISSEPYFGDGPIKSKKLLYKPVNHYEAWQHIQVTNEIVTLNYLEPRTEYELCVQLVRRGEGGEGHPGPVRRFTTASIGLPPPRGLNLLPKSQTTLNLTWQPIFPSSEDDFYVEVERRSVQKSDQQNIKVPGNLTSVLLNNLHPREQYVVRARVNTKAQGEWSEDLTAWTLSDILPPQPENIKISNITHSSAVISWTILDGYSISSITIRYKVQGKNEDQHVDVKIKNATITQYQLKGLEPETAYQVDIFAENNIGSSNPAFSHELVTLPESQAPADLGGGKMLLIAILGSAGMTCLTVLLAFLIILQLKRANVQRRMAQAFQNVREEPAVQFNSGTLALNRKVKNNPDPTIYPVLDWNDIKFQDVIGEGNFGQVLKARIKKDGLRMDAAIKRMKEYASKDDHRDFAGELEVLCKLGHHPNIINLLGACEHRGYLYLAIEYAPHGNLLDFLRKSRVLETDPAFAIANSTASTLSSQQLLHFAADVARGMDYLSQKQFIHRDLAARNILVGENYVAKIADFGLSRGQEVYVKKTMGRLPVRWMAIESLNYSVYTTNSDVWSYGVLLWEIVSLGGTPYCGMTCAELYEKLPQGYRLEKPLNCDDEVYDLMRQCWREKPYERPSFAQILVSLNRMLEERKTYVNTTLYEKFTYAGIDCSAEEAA

[26] = molecular target: Angiopoietin-1 receptor (Homo sapiens) (UniProt Q02763); conditions: at 1 µM
[27] = molecular target: Non-receptor tyrosine-protein kinase TNK1 (Homo sapiens) (UniProt Q13470); conditions: at 0.1 µM
[28] = molecular target: Non-receptor tyrosine-protein kinase TNK1 (Homo sapiens) (UniProt Q13470); conditions: at 1 µM
[29] = molecular target: Activated CDC42 kinase 1 (Homo sapiens) (UniProt Q07912); conditions: at 0.1 µM
[30] = molecular target: Activated CDC42 kinase 1 (Homo sapiens) (UniProt Q07912); conditions: at 1 µM
[31] = molecular target: High affinity nerve growth factor receptor (Homo sapiens) (UniProt P04629); conditions: at 0.1 µM
[32] = molecular target: High affinity nerve growth factor receptor (Homo sapiens) (UniProt P04629); conditions: at 1 µM
[33] = molecular target: BDNF/NT-3 growth factors receptor (Homo sapiens) (UniProt Q16620); conditions: at 0.1 µM
[34] = molecular target: BDNF/NT-3 growth factors receptor (Homo sapiens) (UniProt Q16620); conditions: at 1 µM
[35] = molecular target: NT-3 growth factor receptor (Homo sapiens) (UniProt Q16288); conditions: at 0.1 µM
[36] = molecular target: NT-3 growth factor receptor (Homo sapiens) (UniProt Q16288); conditions: at 1 µM
[37] = molecular target: Tyrosine-protein kinase TXK (Homo sapiens) (UniProt P42681); conditions: at 0.1 µM
[38] = molecular target: Tyrosine-protein kinase TXK (Homo sapiens) (UniProt P42681); conditions: at 1 µM
[39] = molecular target: Non-receptor tyrosine-protein kinase TYK2 (Homo sapiens) (UniProt P29597); conditions: at 0.1 µM;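 also: each value is a mean of the inhibition readings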
[40] = molecular target: Dual specificity protein kinase TTK (Homo sapiens) (UniProt P33981); conditions: at 1 µM;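 also: reported figures are mean TTK inhibition at 1 µM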
[41] = molecular target: Aurora kinase A (Homo sapiens) (UniProt O14965); conditions: at 0.1 µM
Sequence of Aurora kinase A (Homo sapiens) (O14965 whole entry): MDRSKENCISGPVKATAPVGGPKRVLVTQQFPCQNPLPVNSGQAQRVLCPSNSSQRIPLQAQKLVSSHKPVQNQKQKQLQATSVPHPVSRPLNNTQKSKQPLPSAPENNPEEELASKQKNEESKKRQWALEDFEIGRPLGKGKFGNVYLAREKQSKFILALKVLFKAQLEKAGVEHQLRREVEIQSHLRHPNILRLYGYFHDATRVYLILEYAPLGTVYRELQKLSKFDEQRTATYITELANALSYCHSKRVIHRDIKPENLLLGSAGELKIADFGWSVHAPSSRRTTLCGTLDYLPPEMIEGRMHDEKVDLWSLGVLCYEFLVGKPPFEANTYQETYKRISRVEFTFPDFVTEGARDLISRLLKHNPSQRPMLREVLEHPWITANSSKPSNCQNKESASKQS

[42] = molecular target: Aurora kinase A (Homo sapiens) (UniProt O14965); conditions: at 1 µM
[43] = molecular target: Aurora kinase B (Homo sapiens) (UniProt Q96GD4); conditions: at 0.1 µM
Sequence of Aurora kinase B (Homo sapiens) (Q96GD4 whole entry): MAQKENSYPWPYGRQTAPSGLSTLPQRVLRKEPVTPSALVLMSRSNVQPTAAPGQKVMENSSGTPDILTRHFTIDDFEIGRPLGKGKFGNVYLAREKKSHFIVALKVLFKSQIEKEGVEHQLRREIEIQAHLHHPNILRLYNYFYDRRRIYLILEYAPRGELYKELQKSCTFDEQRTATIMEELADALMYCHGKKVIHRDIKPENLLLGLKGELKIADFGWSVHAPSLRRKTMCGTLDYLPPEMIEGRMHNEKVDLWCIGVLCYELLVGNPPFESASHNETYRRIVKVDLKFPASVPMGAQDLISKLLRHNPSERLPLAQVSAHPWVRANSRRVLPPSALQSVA

[44] = molecular target: Aurora kinase B (Homo sapiens) (UniProt Q96GD4); conditions: at 1 µM
[45] = molecular target: Aurora kinase C (Homo sapiens) (UniProt Q9UQB9); conditions: at 0.1 µM
Sequence of Aurora kinase C (Homo sapiens) (Q9UQB9 whole entry): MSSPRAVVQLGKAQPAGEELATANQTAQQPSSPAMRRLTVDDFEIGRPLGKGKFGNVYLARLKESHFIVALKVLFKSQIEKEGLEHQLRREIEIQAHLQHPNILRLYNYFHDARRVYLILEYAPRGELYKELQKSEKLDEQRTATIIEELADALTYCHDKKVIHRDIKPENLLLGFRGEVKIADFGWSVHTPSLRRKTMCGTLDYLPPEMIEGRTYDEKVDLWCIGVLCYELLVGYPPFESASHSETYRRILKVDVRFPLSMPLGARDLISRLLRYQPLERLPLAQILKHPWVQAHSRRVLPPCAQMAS

[46] = molecular target: Aurora kinase C (Homo sapiens) (UniProt Q9UQB9); conditions: at 1 µM
[47] = molecular target: Serine/threonine-protein kinase 10 (Homo sapiens) (UniProt O94804); conditions: at 0.1 µM
Sequence of Serine/threonine-protein kinase 10 (Homo sapiens) (O94804 whole entry, looked up): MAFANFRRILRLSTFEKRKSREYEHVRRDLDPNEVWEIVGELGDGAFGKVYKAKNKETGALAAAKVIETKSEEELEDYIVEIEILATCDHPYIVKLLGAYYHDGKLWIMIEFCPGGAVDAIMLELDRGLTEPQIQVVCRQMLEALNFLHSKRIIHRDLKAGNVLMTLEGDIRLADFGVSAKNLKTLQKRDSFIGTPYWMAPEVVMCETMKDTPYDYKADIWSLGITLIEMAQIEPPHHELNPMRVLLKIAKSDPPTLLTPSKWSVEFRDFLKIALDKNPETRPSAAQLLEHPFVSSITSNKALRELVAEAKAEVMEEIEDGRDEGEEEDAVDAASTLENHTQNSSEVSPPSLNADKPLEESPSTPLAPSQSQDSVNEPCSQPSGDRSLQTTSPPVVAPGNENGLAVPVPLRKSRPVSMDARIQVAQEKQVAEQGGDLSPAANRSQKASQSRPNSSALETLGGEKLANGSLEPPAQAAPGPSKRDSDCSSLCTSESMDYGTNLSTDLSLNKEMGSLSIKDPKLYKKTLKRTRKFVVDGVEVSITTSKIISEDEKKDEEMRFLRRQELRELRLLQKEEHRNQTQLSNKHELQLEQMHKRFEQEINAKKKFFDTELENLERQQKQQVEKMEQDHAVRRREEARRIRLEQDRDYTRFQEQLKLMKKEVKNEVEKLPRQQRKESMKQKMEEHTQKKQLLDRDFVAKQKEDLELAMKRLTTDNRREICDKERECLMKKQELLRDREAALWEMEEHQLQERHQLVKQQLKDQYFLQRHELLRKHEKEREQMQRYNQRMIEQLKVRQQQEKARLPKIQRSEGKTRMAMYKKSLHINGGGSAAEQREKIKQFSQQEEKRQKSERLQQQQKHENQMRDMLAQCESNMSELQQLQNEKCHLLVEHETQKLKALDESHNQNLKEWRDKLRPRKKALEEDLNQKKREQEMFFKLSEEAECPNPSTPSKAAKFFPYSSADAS

[48] = molecular target: Serine/threonine-protein kinase 10 (Homo sapiens) (UniProt O94804); conditions: at 1 µM
[49] = molecular target: Mitogen-activated protein kinase kinase kinase kinase 2 (Homo sapiens) (UniProt Q12851); conditions: at 0.1 µM
[50] = molecular target: Mitogen-activated protein kinase kinase kinase kinase 2 (Homo sapiens) (UniProt Q12851); conditions: at 1 µM
[51] = molecular target: Mitogen-activated protein kinase kinase kinase kinase 4 (Homo sapiens) (UniProt O95819); conditions: at 0.1 µM
[52] = molecular target: Mitogen-activated protein kinase kinase kinase kinase 4 (Homo sapiens) (UniProt O95819); conditions: at 1 µM
[53] = molecular target: Dual specificity mitogen-activated protein kinase kinase 1 (Homo sapiens) (UniProt Q02750); conditions: at 0.1 µM
[54] = molecular target: Dual specificity mitogen-activated protein kinase kinase 1 (Homo sapiens) (UniProt Q02750); conditions: at 1 µM
[55] = molecular target: Misshapen-like kinase 1 (Homo sapiens) (UniProt Q8N4C8); conditions: at 0.1 µM
Sequence of Misshapen-like kinase 1 (Homo sapiens) (Q8N4C8 whole entry, looked up): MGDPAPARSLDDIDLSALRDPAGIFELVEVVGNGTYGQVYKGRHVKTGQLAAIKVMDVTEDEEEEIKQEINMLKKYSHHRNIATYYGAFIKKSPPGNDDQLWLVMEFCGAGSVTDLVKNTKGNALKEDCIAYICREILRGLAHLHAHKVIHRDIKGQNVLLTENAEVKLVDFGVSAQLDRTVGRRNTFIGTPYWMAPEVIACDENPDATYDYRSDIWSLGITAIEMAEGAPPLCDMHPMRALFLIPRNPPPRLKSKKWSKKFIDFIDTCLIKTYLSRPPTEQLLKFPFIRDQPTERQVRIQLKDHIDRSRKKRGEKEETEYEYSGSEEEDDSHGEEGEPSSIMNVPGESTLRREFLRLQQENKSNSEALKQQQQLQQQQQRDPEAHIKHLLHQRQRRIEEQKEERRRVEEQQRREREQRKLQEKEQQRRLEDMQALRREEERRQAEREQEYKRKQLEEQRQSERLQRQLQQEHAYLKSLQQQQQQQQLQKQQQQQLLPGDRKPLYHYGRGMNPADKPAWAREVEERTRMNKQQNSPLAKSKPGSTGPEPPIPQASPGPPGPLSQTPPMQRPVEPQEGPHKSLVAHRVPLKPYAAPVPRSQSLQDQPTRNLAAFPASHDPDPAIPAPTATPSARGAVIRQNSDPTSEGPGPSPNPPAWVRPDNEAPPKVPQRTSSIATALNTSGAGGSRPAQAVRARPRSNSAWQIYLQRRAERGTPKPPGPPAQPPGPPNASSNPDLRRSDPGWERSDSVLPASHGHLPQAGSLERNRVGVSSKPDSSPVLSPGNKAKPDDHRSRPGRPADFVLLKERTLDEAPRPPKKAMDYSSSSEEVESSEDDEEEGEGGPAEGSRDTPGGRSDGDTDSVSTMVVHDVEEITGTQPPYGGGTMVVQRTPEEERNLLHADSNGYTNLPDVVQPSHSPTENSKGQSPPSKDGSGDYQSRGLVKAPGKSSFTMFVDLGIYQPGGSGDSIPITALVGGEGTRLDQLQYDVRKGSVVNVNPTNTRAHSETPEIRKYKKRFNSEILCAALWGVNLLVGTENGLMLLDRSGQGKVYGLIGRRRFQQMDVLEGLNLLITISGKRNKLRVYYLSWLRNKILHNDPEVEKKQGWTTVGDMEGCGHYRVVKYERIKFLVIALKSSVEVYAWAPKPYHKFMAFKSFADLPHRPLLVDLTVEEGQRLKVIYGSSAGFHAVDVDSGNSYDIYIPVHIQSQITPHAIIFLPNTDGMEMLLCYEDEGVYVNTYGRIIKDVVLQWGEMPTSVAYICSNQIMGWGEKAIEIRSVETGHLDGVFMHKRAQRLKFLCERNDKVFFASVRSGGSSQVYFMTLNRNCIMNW

[56] = molecular target: Misshapen-like kinase 1 (Homo sapiens) (UniProt Q8N4C8); conditions: at 1 µM

Sequence of Tyrosine-protein kinase FRK (Homo sapiens) (P42685 whole entry): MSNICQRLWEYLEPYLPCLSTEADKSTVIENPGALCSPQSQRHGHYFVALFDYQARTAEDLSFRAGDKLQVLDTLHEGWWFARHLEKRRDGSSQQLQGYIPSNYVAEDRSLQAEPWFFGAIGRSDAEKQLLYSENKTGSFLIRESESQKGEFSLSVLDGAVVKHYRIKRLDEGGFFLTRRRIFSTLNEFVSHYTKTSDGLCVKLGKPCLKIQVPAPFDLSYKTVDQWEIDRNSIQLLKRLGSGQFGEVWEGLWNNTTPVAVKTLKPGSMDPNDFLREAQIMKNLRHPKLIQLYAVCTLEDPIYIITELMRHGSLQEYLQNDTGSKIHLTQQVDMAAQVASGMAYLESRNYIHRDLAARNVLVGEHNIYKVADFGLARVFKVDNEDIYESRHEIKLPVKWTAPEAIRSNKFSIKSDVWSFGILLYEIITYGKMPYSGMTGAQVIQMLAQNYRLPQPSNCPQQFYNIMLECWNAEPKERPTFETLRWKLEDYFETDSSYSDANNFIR

Q: Which inhibition [1] does the source give for `CNC(=O)Oc1cc(C)c(/C=C/c2cncc(C(=O)NC)c2)c(C)c1` here?
A: 8.91%

Q: And the inhibition [2]?
A: 49.7%

Q: What about the inhibition [3] of the same molecule?
A: 2.61%

Q: What about the inhibition [4] of the same molecule?
A: 13.1%

Q: What about the inhibition [5] of the same molecule?
A: 10.7%

Q: And the inhibition [6]?
A: 6.54%

Q: And the inhibition [7]?
A: -1.48%

Q: And the inhibition [8]?
A: 2.54%

Q: What about the inhibition [9] of the same molecule?
A: 2.06%

Q: And the inhibition [10]?
A: 3.32%

Q: What about the inhibition [11] of the same molecule?
A: 2.2%

Q: What about the inhibition [12] of the same molecule?
A: 2.71%

Q: And the inhibition [13]?
A: -0.85%

Q: And the inhibition [14]?
A: 4.22%

Q: And the inhibition [15]?
A: 9.53%

Q: And the inhibition [16]?
A: 13.7%

Q: And the inhibition [17]?
A: 5.94%

Q: What about the inhibition [18] of the same molecule?
A: 49.2%

Q: And the inhibition [19]?
A: 4.13%

Q: What about the inhibition [20] of the same molecule?
A: 19.3%

Q: What about the inhibition [21] of the same molecule?
A: -1.41%

Q: What about the inhibition [22] of the same molecule?
A: -0.86%

Q: And the inhibition [23]?
A: 8.66%

Q: What about the inhibition [24] of the same molecule?
A: 39.1%

Q: What about the inhibition [25] of the same molecule?
A: -0.08%

Q: And the inhibition [26]?
A: 3.57%

Q: What about the inhibition [27] of the same molecule?
A: 1.27%

Q: What about the inhibition [28] of the same molecule?
A: 14.6%

Q: And the inhibition [29]?
A: 0.99%

Q: What about the inhibition [30] of the same molecule?
A: 6.77%

Q: And the inhibition [31]?
A: 1.04%

Q: What about the inhibition [32] of the same molecule?
A: -0.56%

Q: And the inhibition [33]?
A: 1.03%

Q: And the inhibition [34]?
A: 0.99%

Q: And the inhibition [35]?
A: -0.56%

Q: And the inhibition [36]?
A: 2.73%

Q: What about the inhibition [37] of the same molecule?
A: 13.4%

Q: And the inhibition [38]?
A: 34.7%

Q: What about the inhibition [39] of the same molecule?
A: -4.14%

Q: What about the inhibition [40] of the same molecule?
A: 8.09%

Q: What about the inhibition [41] of the same molecule?
A: 2.77%

Q: What about the inhibition [42] of the same molecule?
A: 4.58%

Q: What about the inhibition [43] of the same molecule?
A: 0.2%

Q: What about the inhibition [44] of the same molecule?
A: 1.25%

Q: What about the inhibition [45] of the same molecule?
A: 0.65%

Q: What about the inhibition [46] of the same molecule?
A: 9.48%

Q: And the inhibition [47]?
A: 5.93%

Q: And the inhibition [48]?
A: 16.9%

Q: What about the inhibition [49] of the same molecule?
A: 0.92%

Q: What about the inhibition [50] of the same molecule?
A: 5.49%

Q: And the inhibition [51]?
A: 3.12%

Q: And the inhibition [52]?
A: 8.96%

Q: What about the inhibition [53] of the same molecule?
A: 2.97%

Q: And the inhibition [54]?
A: 4.15%

Q: What about the inhibition [55] of the same molecule?
A: 3.2%

Q: And the inhibition [56]?
A: 7.01%
